Reference: PubChem BioAssay (NCI)
The panel holds about 83,000 compounds, 20% with a hit somewhere; the sample as a whole holds those more often.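 Percent growth is the endpoint: 0 to 100 indicates growth inhibition (40 means 60% inhibition), 0 means no net growth, and negative values indicate cell death.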 Calls of active or inactive are those of the source. The calls were made as follows: active = growth percent below 10; inactive = the rest.

Legend:
Assay in all cases: NCI-60 one-dose screen, 48 h (100 = growth as untreated, 0 = no growth, -100 = all killed)
[1] = system: SK-MEL-2 melanoma; settings: 10 µM unless noted
[2] = system: EKVX NSCLC; settings: 10 µM unless noted
[3] = system: SN12C renal; settings: 10 µM unless noted
[4] = system: UO-31 renal; settings: 10 µM unless noted
[5] = system: TK-10 renal; settings: 10 µM unless noted
[6] = system: ACHN renal; settings: 10 µM unless noted
[7] = system: A498 renal; settings: 10 µM unless noted
[8] = system: CCRF-CEM leukemia; settings: 10 µM unless noted
[9] = system: MOLT-4 leukemia; settings: 10 µM unless noted
[10] = system: SR leukemia; settings: 10 µM unless noted
[11] = system: RPMI-8226 leukemia; settings: 10 µM unless noted
[12] = system: OVCAR-8 ovarian; settings: 10 µM unless noted
[13] = system: OVCAR-5 ovarian; settings: 10 µM unless noted
[14] = system: OVCAR-4 ovarian; settings: 10 µM unless noted
[15] = system: SK-OV-3 ovarian; settings: 10 µM unless noted
[16] = system: IGROV1 ovarian; settings: 10 µM unless noted
[17] = system: OVCAR-3 ovarian; settings: 10 µM unless noted
[18] = system: HS 578T breast; settings: 10 µM
[19] = system: NCI/ADR-RES ovarian; settings: 10 µM unless noted
[20] = system: CAKI-1 renal; settings: 10 µM unless noted

Measured: growth

C/C(=N\NC(=S)Nc1ccccc1)c1ccccn1
active: [4] -1.12% | [9] 8.83% | [17] 9.49%
inactive: [1] 73.5% | [2] 12.9% | [3] 39.2% | [5] 50.9% | [6] 17.7% | [7] 29.1% | [8] 16.7% | [10] 13.7% | [11] 33.5% | [12] 11.8% | [13] 35.6% | [14] 33.5% | [15] 40% | [16] 15.7% | [18] 64.1% | [19] 17.2%

COc1ccc(/C=C/C(=O)c2ccc(NC(=O)CSc3nnc(-c4ccc(Cl)cc4)n3-c3ccccc3)cc2)cc1
inactive: [1] 104% | [2] 89.4% | [3] 91.2% | [4] 79.8% | [5] 113% | [6] 103% | [7] 84.6% | [8] 94.9% | [9] 65.5% | [11] 60.4% | [12] 84.6% | [13] 123% | [14] 99.5% | [15] 104% | [16] 103% | [17] 102% | [18] 97.1% | [19] 93.9%

CN1CCN(c2ccc(N3Cc4ccccc4OC4=C3C(=O)c3c(O)ccc(O)c3C4=O)cn2)CC1
active: [1] -36.8% | [2] -1.22% | [3] -62% | [4] -99.5% | [5] -98.7% | [6] -100% | [7] -20.7% | [8] -12.7% | [9] -17.8% | [11] -7.62% | [12] 2.15% | [13] -32.5% | [14] -97.2% | [16] -59.3% | [17] -99.6% | [19] 5.09%
inactive: [15] 26% | [18] 23.5%

C=CCOc1c(Br)cc(Br)cc1Br
inactive: [1] 69.3% | [2] 64% | [3] 62.9% | [4] 28.2% | [5] 102% | [6] 48.7% | [7] 55.9% | [8] 43.6% | [9] 64.6% | [10] 34.8% | [11] 38.7% | [12] 74.3% | [13] 76.2% | [14] 63.4% | [15] 64.9% | [16] 30% | [18] 42.2% | [19] 63.7%

C=C(C)C1CCC2(C(=O)O)CCC3(C)C(CCC4C5(C)CCC(O)C(C)(C)C5CCC43C)C12 (stereo not given)
active: [20] -5.47% | [8] 3.16% | [10] 9.38% | [11] 7.96% | [13] -87.3% | [14] -40.7% | [16] 7.47% | [17] -56.1% | [19] -54%
inactive: [1] 25.4% | [2] 48.1% | [3] 26.8% | [4] 21.5% | [5] 12.8% | [6] 24.2% | [9] 11.3% | [15] 28%

CC(=O)N(C)c1ccc(Nc2cc(C)[nH]c3ccc4ncnc4c23)cc1
active: [9] 1.82% | [16] 1.11%
inactive: [1] 116% | [2] 79.4% | [3] 61.7% | [5] 79.3% | [6] 55.4% | [20] 80.3% | [7] 78.5% | [8] 28.9% | [10] 11.1% | [11] 56.2% | [13] 63.5% | [14] 77.9% | [15] 74.3% | [17] 76.3% | [18] 75.1% | [19] 101%

O=C(CN1CCN(c2ccccc2)CC1)N1CCN(c2nnc(-c3ccc(Cl)cc3)c(-c3ccc(Cl)cc3)n2)CC1
inactive: [1] 71.9% | [2] 35% | [3] 62.7% | [5] 73.4% | [6] 53.6% | [7] 62.6% | [8] 29.4% | [10] 23.1% | [12] 68% | [13] 111% | [14] 45.5% | [15] 103% | [16] 50.7% | [17] 64.3% | [18] 77.5% | [19] 60.4%
active: [9] 2% | [11] -39.6%

NCCCOc1cc2ccccc2cc1C(=O)NCCCOc1cc2ccccc2cc1C(=O)Nc1ccc(Cl)cc1O
inactive: [18] 14.5% | [19] 29.2%
active: [1] -73.8% | [2] -45.6% | [3] -78.5% | [5] -95.5% | [6] -95.9% | [20] -89.9% | [7] -38.7% | [8] -16.3% | [9] -20.6% | [10] -7.88% | [11] -18.3% | [12] -57.6% | [13] -92.5% | [14] -77.4% | [15] -80.4% | [16] -31.6% | [17] -31.2%

SCc1ccc(CS)cc1
inactive: [1] 108% | [2] 104% | [3] 100% | [4] 85.6% | [5] 115% | [6] 102% | [8] 98% | [11] 103% | [12] 98.4% | [13] 95.9% | [14] 101% | [15] 104% | [16] 105% | [17] 115% | [19] 109%

CN(C)c1ccc(N2Cc3ccccc3OC3=C2C(=O)c2c(O)ccc(O)c2C3=O)cn1
inactive: [18] 44.7%
active: [1] -51.5% | [2] -15.8% | [3] -91.7% | [5] -93.9% | [6] -100% | [7] -61.1% | [8] -8.39% | [9] -22.4% | [11] -17.2% | [12] -12.1% | [13] -50.6% | [14] -98.2% | [15] -7.84% | [16] -63.3% | [17] -95.8% | [19] 3.51%

NC(N)=N/N=C\c1ccc(OCc2ccccc2)cc1
inactive: [1] 86.6% | [2] 88.6% | [3] 79.5% | [4] 64.6% | [5] 73.4% | [6] 75.7% | [8] 72.3% | [9] 73.8% | [10] 75.4% | [11] 83.4% | [13] 82.8% | [14] 56.8% | [15] 77.1% | [16] 77.7% | [17] 74.4% | [19] 80%

COc1ccc2nc(NC(=O)/C(=C/c3cc(OC)c(OC)c(OC)c3)c3ccc(OC)c(OC)c3)sc2c1
inactive: [1] 95.6% | [2] 77.8% | [3] 99.9% | [5] 98.5% | [6] 94.9% | [20] 75.9% | [7] 95.7% | [9] 83.7% | [10] 73% | [11] 96.6% | [12] 90% | [13] 91.9% | [14] 93.4% | [15] 104% | [16] 81.6% | [17] 84.4% | [18] 103% | [19] 89%

O=C(NO)c1ccc(NCc2csc3ccccc23)cc1
active: [19] 6.83%
inactive: [1] 84.1% | [2] 69.7% | [3] 59.4% | [4] 39.5% | [5] 59.1% | [6] 69.6% | [7] 57.1% | [9] 43.1% | [11] 35.7% | [12] 42% | [13] 73.4% | [14] 67.8% | [15] 81.8% | [16] 55.6% | [17] 66.8% | [18] 70.5%

C=CCn1c(SCC(=O)Nc2ccc(/C(C)=N\O)cc2)nnc1-c1cc(-c2ccc(Cl)cc2)nc2ccccc12
inactive: [1] 28.5% | [2] 32% | [3] 33.7% | [5] 31.8% | [6] 20.2% | [7] 21.9% | [8] 11.1% | [12] 24% | [13] 56.7% | [14] 35% | [15] 52.6% | [17] 31.1% | [18] 67.1%
active: [4] -12.5% | [9] -25.3% | [11] 9% | [16] -13.8% | [19] 2.18%

O=C(Nc1ccc(Cl)c(C(F)(F)F)c1)c1ccc(Nc2ccc(Cl)nn2)cc1
inactive: [1] 83.3% | [2] 55.7% | [3] 78.9% | [5] 68.1% | [6] 52.4% | [7] 51.6% | [8] 44.8% | [11] 38.3% | [12] 55.2% | [13] 76.7% | [14] 42.2% | [15] 85.3% | [16] 87.6% | [17] 66.8% | [18] 85.7% | [19] 61.1%
active: [4] 0.31%

CC(=O)O[C@H]1[C@H](CC#CC#CC[C@@H]2C[C@]3(C)[C@H]4CC=C5[C@H]6[C@@H](C)[C@H](C)CC[C@]6(C(=O)NCCN(CCN)CCN)CC[C@@]5(C)[C@]4(C)CC[C@H]3C(C)(C)[C@H]2OC(C)=O)C[C@]2(C)[C@H]3CC=C4[C@H]5[C@@H](C)[C@H](C)CC[C@]5(C(=O)NCCN(CCN)CCN)CC[C@@]4(C)[C@]3(C)CC[C@H]2C1(C)C
inactive: [1] 67% | [4] 33.7% | [5] 110% | [6] 75.9% | [20] 35% | [7] 122% | [8] 19.8% | [9] 26.8% | [10] 53.9% | [11] 26.6% | [13] 54.6% | [14] 97.4% | [15] 89.2% | [16] 62.3% | [17] 89% | [18] 70.6% | [19] 49.2%
active: [2] -6.42% | [12] 3.13%

CCOC(=O)c1ccc(NCCC(=O)O)cc1
inactive: [1] 96.7% | [2] 122% | [3] 108% | [5] 101% | [6] 103% | [20] 109% | [7] 113% | [8] 97.6% | [9] 87.2% | [10] 103% | [11] 115% | [12] 104% | [13] 110% | [15] 113% | [16] 112% | [17] 138% | [18] 104% | [19] 113%
